Nine compounds from PubChem BioAssay (Tox21) can be followed below.

Structures are written as SMILES. Records with an inconclusive call do not appear. Unmarked numbers belong to inactive results. Calls of active or inactive are those of the source. Unless noted, calls come from the whole dose curve; as a rule, active = well fitted curve in the direction sought with a large enough effect in the repeat runs; inconclusive = weak or mixed curves; inactive = no such curve, though single readings can be large; an effect the other way counts as inactive or inconclusive.

The nature of assay [1]: qHTS assay to identify small molecule agonists of the peroxisome proliferator-activated receptor delta (PPARd) signaling pathway - cell viability counter screen (AID 743211). Note: % is set by controls: 0 for no effect and ±100 for the full control effect; nearly all actives have a fitted effect of over 55% in size. A digest of the protocol:
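Counter screen for cytotoxicity run in parallel with the PPARd reporter screen. Beta-lactamase reporter HEK293H cells exposed to compounds 17 h; ATP-based CellTiter-Glo luminescence quantified viability.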
In general terms: Quantitative high-throughput screening tests each substance at several concentrations.

The target of assay [2] is Peroxisome proliferator-activated receptor delta (Homo sapiens) (UniProt Q03181). Description: qHTS assay to identify small molecule agonists of the peroxisome proliferator-activated receptor delta (PPARd) signaling pathway (AID 743212; calls by dose curve; note: % is set by controls: 0 for no effect and ±100 for the full control effect). In short, it runs like this: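 Read-out: beta-lactamase FRET fluorescence after 2 h room-temperature incubation with LiveBLAzer B/G substrate. Cells were HEK293H carrying a UAS-bla reporter for PPARd, treated at 37 C with DMSO-dissolved compounds.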

A short description of assay [3]: qHTS assay to identify small molecule antagonists of the peroxisome proliferator-activated receptor delta (PPARd) signaling pathway - cell viability counter screen (AID 743213). Note: % is set by controls: 0 for no effect and ±100 for the full control effect; nearly all actives have a fitted effect of over 50% in size. A digest of the protocol: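 Viability counter-screen, qHTS format: PPARd-bla HEK293H, L165041 300 nM final, 17 h compound exposure at 37 C, CellTiter-Glo luminescence after 30 min RT.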
In assay [4] the target is Peroxisome proliferator-activated receptor delta (Homo sapiens) (UniProt Q03181). The assay can be described thus: qHTS assay to identify small molecule antagonists of the peroxisome proliferator-activated receptor delta (PPARd) signaling pathway (AID 743215; active = well fitted inhibition curve with a large enough effect in the signal ratio in the repeat runs, not every such curve was filed as active; the % refers to the signal ratio;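 note: cells stimulated with agonist L165041 at 300 nM final during compound exposure; series mostly up to about 62 µM; % is set by controls: 0 for no effect and ±100 for the full control effect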). In short, it runs like this:
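HEK293H GeneBLAzer PPARd UAS-bla reporter cells; cpd + L165041 300 nM final, 17 h 37 C; LiveBLAzer B/G FRET substrate 2 h RT; fluorescence intensity read-out. Antagonist mode.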

The nature of assay [5]: qHTS assay to identify small molecule agonists of the farnesoid-X-receptor (FXR) signaling pathway - cell viability counter screen (AID 743218). Note: % is set by controls: 0 for no effect and ±100 for the full control effect; nearly all actives have a fitted effect of over 45% in size. In short, it runs like this:
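Luminescence from CellTiter-Glo, read after 30 min at RT, reports viability of GeneBLAzer FXR-UAS-bla HEK 293T cells treated 16 h with compounds in the wells used for the beta-lactamase reporter.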

A short description of assay [6]: qHTS assay to identify small molecule antagonists of the farnesoid-X-receptor (FXR) signaling pathway - cell viability counter screen (AID 743221; active = well fitted cell-killing curve with a large enough effect in the repeat runs, not every such curve was filed as active; note: % is set by controls: 0 for no effect and ±100 for the full control effect; nearly all actives have a fitted effect of over 50% in size). In short, it runs like this:
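Multiplexed counter screen: viability of FXR-bla HEK 293T cells under agonist stimulation by chenodeoxycholic acid (50 uM, final) and test compound for 16 h at 37 C, measured by CellTiter-Glo luminescence in the reporter wells.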

Assay [7] deals with Vitamin D3 receptor (Homo sapiens) (UniProt P11473). Description: qHTS assay to identify small molecule agonists of the vitamin D receptor (VDR) signaling pathway (AID 743222; calls by dose curve; note: % is set by controls: 0 for no effect and ±100 for the full control effect). A digest of the protocol:
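Beta-lactamase reporter readout (LiveBLAzer B/G FRET, 2 h RT) in VDR-bla cells after 16 h compound treatment at 37C, 5% CO2; cells pre-incubated 4 h before pin transfer of DMSO solutions.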

Assay [8] can be described thus: qHTS assay to identify small molecule agonists of the vitamin D receptor (VDR) signaling pathway - cell viability counter screen (AID 743224). Note: series mostly up to about 63 µM; % is set by controls: 0 for no effect and ±100 for the full control effect; nearly all actives have a fitted effect of over 50% in size. In short, it runs like this:
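Cytotoxicity counter screen: VDR-bla cells, 16 h compound exposure at 37C, 5% CO2; CellTiter-Glo luminescence, 30 min RT, same wells as bla read.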

A short description of assay [9]: qHTS assay to identify small molecule antagonists of the vitamin D receptor (VDR) signaling pathway - cell viability counter screen (AID 743225). Note: % is set by controls: 0 for no effect and ±100 for the full control effect; nearly all actives have a fitted effect of over 50% in size. In short, it runs like this: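 HEK293T VDR-bla; cpd + 1a,25-(OH)2D3 3 nM final, 16 h 37C/5% CO2; B/G FRET substrate 2 h RT; then CellTiter-Glo 30 min RT, luminescence.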
A short description of assay [10]: qHTS assay to identify small molecule agonists of the NFkB signaling pathway - cell viability counter screen (AID 1159515; calls by dose curve; note: series mostly up to about 61 µM; % is set by controls: 0 for no effect and ±100 for the full control effect; nearly all actives have a fitted effect of over 55% in size). A digest of the protocol:
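ME-180 NFkB-bla cells, 2,000/well; overnight attach; compound 5 hr, 37 C/5% CO2; LiveBLAzer substrate 1.5 hr RT; then CellTiter-Glo in same wells, 30 min RT, luminescence read.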

A short description of assay [11]: qHTS assay to identify small molecule agonists of the endoplasmic reticulum stress response signaling pathway (AID 1159516; active = well fitted activation curve with a large enough effect in the signal ratio in the repeat runs, not every such curve was filed as active; the % refers to the signal ratio; note: % is set by controls: 0 for no effect and ±100 for the full control effect). In short, it runs like this:
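HeLa ESRE-bla reporter line; cpd 5 h, 37 C/5% CO2; LiveBLAzer B/G FRET substrate 2 h RT; ex 405, em 460/530 nm.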

Assay [12] can be described thus: qHTS assay to identify small molecule agonists of the endoplasmic reticulum stress response signaling pathway - cell viability counter screen (AID 1159517; calls by dose curve). A digest of the protocol:
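Steps: seed 1,500 ESRE-bla HeLa cells per well; incubate overnight at 37 C, 5% CO2; add compounds in DMSO for 5 hr; run FRET substrate 2 hr RT; add CellTiter-Glo, wait 30 min, read luminescence.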

Assay [13] addresses Nuclear receptor ROR-gamma (Homo sapiens) (UniProt P51449). Description: qHTS assay to identify small molecule antagonists of the retinoid-related orphan receptor gamma (ROR-gamma) signaling pathway (AID 1159521; note: nearly all actives have a fitted effect of over 50% in size; note: potency is the fitted concentration of half-maximal effect). In short, it runs like this:
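Cells were plated, rested 4 h at 37 C, exposed to compounds for 2 h, then given 1 uM final doxycycline hyclate to induce RORγ expression. After 16 h, ONE-Glo luminescence from the ROR response element reporter was measured.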

The nature of assay [14]: qHTS assay to identify small molecule agonists of the AP-1 signaling pathway - cell viability counter screen (AID 1159525; calls by dose curve; note: nearly all actives have a fitted effect of over 55% in size). A digest of the protocol: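 Same-well cytotoxicity counter screen of the Tox21 10K library in ME-180 cells. The readout is ATP-dependent luminescence after 5 h compound treatment. Data are normalised to DMSO and tetra n-octyl ammonium bromide controls.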

Assay [15] in a line: qHTS assay to identify small molecule agonists of the AP-1 signaling pathway (AID 1159526; calls by dose curve; note: % is set by controls: 0 for no effect and ±100 for the full control effect).
For assay [16], the target named is Bile acid receptor (Homo sapiens) (UniProt Q96RI1). Description: qHTS assay to identify small molecule agonists of the farnesoid-X-receptor (FXR) signaling pathway (AID 743220; active = well fitted activation curve with a large enough effect in the signal ratio in the repeat runs, not every such curve was filed as active; the % refers to the signal ratio; note: % is set by controls: 0 for no effect and ±100 for the full control effect). A digest of the protocol:
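FXR-UAS-bla HEK 293T cells carrying a UAS-driven beta-lactamase reporter were plated for 5 h at 37C/5% CO2, then exposed to DMSO-dissolved Tox21 10K compounds for 16 h at 37C. A LiveBLAzer B/G FRET substrate was loaded for 2 h at room temperature before fluorescence reading.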

Assay [17] addresses Vitamin D3 receptor (Homo sapiens) (UniProt P11473). Description: qHTS assay to identify small molecule antagonists of the vitamin D receptor (VDR) signaling pathway (AID 743223; active = well fitted inhibition curve with a large enough effect in the signal ratio in the repeat runs, not every such curve was filed as active; the % refers to the signal ratio; note: % is set by controls: 0 for no effect and ±100 for the full control effect). In short, it runs like this:
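Cells carrying a VDR-driven beta-lactamase reporter (VDR-bla) were co-treated with compound and 3 nM final 1alpha,25-dihydroxyvitamin D3 for 16 h at 37C; reporter activity was measured as FRET substrate fluorescence after 2 h at room temperature.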

A short description of assay [18]: qHTS assay to identify small molecule antagonists of the retinoid-related orphan receptor gamma (ROR-gamma) signaling pathway - cell viability counter screen (AID 1159520). A digest of the protocol:
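Tet-on ROR gamma CHO cells were given compounds for 2 hr, then doxycycline hyclate at 1 uM final, and incubated 16 hr at 37 C. Viability was measured as ATP content by CellTiter-Glo luminescence.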

Assay [19] deals with Retinoic acid receptor RXR-alpha (Homo sapiens) (UniProt P19793). The assay can be described thus: qHTS assay to identify small molecule agonists of the RXR signaling pathway (AID 1159527; calls by dose curve; note: % is set by controls: 0 for no effect and ±100 for the full control effect; nearly all actives have a fitted effect of over 35% in size). In short, it runs like this: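 Cells plated at 2,000/well, rested 5 hr at 37 C, pin-dosed with DMSO compound solutions, incubated 16 hr, then loaded with B/G FRET substrate for 2 hr at RT before dual-emission fluorescence reading.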

Assay [20] addresses Bile acid receptor (Homo sapiens) (UniProt Q96RI1). Description: qHTS assay to identify small molecule antagonists of the farnesoid-X-receptor (FXR) signaling pathway (AID 743217; active = well fitted inhibition curve with a large enough effect in the signal ratio in the repeat runs, not every such curve was filed as active; the % refers to the signal ratio; note: % is set by controls: 0 for no effect and ±100 for the full control effect). In short, it runs like this:
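Read-out: beta-lactamase FRET fluorescence (LiveBLAzer B/G substrate, 2 h, room temperature) in GeneBLAzer FXR-UAS-bla HEK 293T cells. Compounds were co-dosed with 50 uM chenodeoxycholic acid (final) and incubated 16 h at 37 °C.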

Sequence of Peroxisome proliferator-activated receptor delta (Homo sapiens) (Q03181 whole entry, looked up): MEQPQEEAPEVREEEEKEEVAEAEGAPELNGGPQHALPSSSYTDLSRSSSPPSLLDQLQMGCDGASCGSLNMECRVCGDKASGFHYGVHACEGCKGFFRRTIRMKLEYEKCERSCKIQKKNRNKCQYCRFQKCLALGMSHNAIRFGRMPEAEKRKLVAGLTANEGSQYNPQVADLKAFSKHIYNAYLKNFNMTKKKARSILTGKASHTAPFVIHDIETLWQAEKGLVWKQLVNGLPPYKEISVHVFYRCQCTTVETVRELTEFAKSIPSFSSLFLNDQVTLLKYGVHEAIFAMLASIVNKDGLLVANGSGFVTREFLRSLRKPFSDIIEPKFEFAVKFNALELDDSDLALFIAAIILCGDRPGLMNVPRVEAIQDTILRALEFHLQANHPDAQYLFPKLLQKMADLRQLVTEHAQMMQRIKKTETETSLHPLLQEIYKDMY
Sequence of Bile acid receptor (Homo sapiens) (Q96RI1 whole entry, looked up): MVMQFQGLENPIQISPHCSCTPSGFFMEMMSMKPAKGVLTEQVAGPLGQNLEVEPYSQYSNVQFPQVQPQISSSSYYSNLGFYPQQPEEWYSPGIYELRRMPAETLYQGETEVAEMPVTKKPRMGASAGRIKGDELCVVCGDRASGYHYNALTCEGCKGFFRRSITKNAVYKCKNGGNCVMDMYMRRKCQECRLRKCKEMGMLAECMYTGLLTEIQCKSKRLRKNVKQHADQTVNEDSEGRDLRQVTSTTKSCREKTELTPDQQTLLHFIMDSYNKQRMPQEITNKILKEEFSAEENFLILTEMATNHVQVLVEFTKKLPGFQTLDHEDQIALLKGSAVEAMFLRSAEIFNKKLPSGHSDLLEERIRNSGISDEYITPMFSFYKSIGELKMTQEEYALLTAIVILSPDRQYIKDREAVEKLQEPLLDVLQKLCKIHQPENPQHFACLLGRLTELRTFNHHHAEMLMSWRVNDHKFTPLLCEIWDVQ
Sequence of Vitamin D3 receptor (Homo sapiens) (P11473 whole entry, looked up): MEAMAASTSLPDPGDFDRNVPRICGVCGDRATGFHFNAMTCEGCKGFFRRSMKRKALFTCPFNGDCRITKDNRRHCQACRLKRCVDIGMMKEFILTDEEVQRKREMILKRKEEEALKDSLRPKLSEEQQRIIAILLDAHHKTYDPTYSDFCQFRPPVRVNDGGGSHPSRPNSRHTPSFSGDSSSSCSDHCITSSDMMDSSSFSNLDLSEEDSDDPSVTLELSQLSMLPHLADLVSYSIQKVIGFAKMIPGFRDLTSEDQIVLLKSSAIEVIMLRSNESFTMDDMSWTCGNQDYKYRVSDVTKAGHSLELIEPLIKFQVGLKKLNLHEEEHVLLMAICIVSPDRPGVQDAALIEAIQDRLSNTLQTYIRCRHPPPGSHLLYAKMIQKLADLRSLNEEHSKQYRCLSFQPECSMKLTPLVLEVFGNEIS
Sequence of Retinoic acid receptor RXR-alpha (Homo sapiens) (P19793 whole entry, looked up): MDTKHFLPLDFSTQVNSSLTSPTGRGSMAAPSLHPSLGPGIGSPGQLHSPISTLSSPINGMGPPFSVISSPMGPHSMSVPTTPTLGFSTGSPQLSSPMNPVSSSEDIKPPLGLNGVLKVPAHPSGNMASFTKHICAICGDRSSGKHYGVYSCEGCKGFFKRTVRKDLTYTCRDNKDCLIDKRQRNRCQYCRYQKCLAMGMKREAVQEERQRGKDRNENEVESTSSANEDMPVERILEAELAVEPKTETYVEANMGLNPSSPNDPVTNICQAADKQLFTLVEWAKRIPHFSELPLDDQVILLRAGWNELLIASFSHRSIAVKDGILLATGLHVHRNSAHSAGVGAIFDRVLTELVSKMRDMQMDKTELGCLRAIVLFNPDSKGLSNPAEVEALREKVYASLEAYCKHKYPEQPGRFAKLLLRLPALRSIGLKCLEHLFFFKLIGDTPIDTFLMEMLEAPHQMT

On to `C=C(C)C(=O)OCCN(C)C`, for which the Potency entry in [1], in assay [3], in assay [5], in assay [6], in [8] and in [9] was “inactive” throughout. Moreover, the Potency entry in [10], in [11], in [13], in [14] and in assay [15] was “inactive” in each case. For the same compound, the result in assay [2], in [4], in [7] and in [12] was inactive.

`O=CNc1ccccc1`: the Potency entry in assay [1], in assay [5], in assay [6], in assay [17], in [8] and in assay [9] was “inactive” throughout. Further, the Potency entry in assay [10], in assay [11], in assay [13], in assay [14] and in [15] was “inactive” in each case. The call in assay [2], in assay [4], in assay [16], in [7] and in assay [12] was inactive.

For the compound `Cl/C(=C\n1cncn1)c1ccc(Cl)cc1Cl`, the Potency entry in [1], in assay [3], in assay [5], in assay [6], in assay [8] and in [9] was “inactive” each time. In addition, the Potency result in assay [10], in assay [11], in [18], in assay [13] and in assay [14] was “inactive” each time. The result in assay [2] and in assay [12] was inactive.

For the compound `SC1CCCC1`, the Potency entry in assay [1], in assay [3], in assay [5], in assay [6], in assay [8] and in [9] was “inactive” each time. Moreover, the Potency result in assay [10], in [11], in assay [13], in assay [14] and in [15] was “inactive” each time. Moreover, the compound was called inactive in [12].

As to `O=[N+]([O-])c1cc[n+]([O-])cc1`, the Potency entry in assay [1], in [3], in assay [5], in assay [6], in assay [9] and in assay [10] was “inactive” each time. Further, the Potency entry in [11], in assay [18] and in assay [14] was “inactive” each time. The outcome in assay [16], in assay [7] and in [12] was inactive. In addition, the Potency in [13] was 9.69 µM (active).

As to `C1=Cc2ccccc2C1`, the Potency entry in assay [1], in assay [3], in [5], in assay [6], in assay [17] and in assay [8] was “inactive” in each case. The Potency result in assay [9], in [10], in assay [11], in [13], in [14] and in assay [15] was “inactive” each time. For the same compound, the Potency entry in assay [19] is “inactive”. Also, the compound was called inactive in assay [2], in assay [7] and in assay [12].

For `CCCOc1ccc2nc(NC(=O)OC)[nH]c2c1`, the Potency entry in assay [1], in assay [5], in assay [6], in [8], in assay [10] and in [11] was “inactive” throughout. Further, the Potency result in assay [18], in assay [13] and in assay [14] was “inactive” throughout. Moreover, the call in [2], in [7] and in assay [12] was inactive.

Regarding `CC(=O)[C@@]1(O)CC[C@H]2[C@@H]3C[C@H](C)C4=CC(=O)CC[C@]4(C)[C@H]3CC[C@@]21C`, the Potency entry in assay [1], in assay [3], in [5], in assay [6], in assay [8] and in [9] was “inactive” each time. Moreover, the Potency result in assay [10], in assay [11], in assay [18], in assay [13] and in assay [14] was “inactive” throughout. Moreover, the result in assay [2], in [7] and in assay [12] was inactive.

With `CCCCCCCCCCCCCCCCCBr`, the Potency result in [1], in assay [3], in assay [5], in [6], in assay [17] and in assay [8] was “inactive” each time. Further, the Potency entry in assay [9], in [10] and in [11] was “inactive” throughout. In addition, the compound was called inactive in assay [20], in assay [16], in assay [7] and in [12]. In addition, the activity, negative = cytotoxicity in assay [18] is 2.1% [at 19 µM]. Moreover, in assay [13], the activity change, negative = inhibition is 24.8% [at 19 µM]. The viability change, negative = cytotoxic in assay [14] was 0.953% [at 15.8 µM].
